SMN2 splice up – SMN2 splice variant enhancement; actives 2.8% (n = 210,000); Potency, µM (titrated, usually from 46.1 µM), hits mostly activators; HEK293 SMN2-luciferase splicing reporter, luminescence, 30-36 h; note: nearly all actives have a fitted effect of over 55% in size
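qHTS luciferase splicing reporter: luminescence rises when SMN2 exon 7 is included in transfected HEK293 cells. Compound exposure lasted 30-36 h at 37C, with 4.5 mM final sodium butyrate as control, followed by a ONE-Glo read.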
Rab9 prom act – Rab9 promoter activation; AID 485297; actives 2.8% (n = 320,000); Potency, µM (doses to about 9.22 µM), usual class: activators; Huh7 Rab9 promoter-luciferase reporter, luminescence, 24 h; note: nearly all actives have a fitted effect of over 60% in size
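Huh7 cells stably carrying a Rab9 promoter-luciferase reporter, 1500 cells per well in OP-MEM I with 10% FBS, treated with compound 24 hours at 37C. Luciferase activity read by luminescence after 10 minutes with Amplite reagent.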
FLuc modulator – counter-screen for miR-21 project: firefly luciferase inhibitors or activators; P08659; purified FLuc, Km substrates, luminescence inhibition; Potency, µM (series often up to 57.5 µM), hits mostly inhibitors; actives 6.9% (n = 360,000); note: nearly all actives have a fitted effect of over 55% in size
Target sequence (P08659 whole entry, looked up): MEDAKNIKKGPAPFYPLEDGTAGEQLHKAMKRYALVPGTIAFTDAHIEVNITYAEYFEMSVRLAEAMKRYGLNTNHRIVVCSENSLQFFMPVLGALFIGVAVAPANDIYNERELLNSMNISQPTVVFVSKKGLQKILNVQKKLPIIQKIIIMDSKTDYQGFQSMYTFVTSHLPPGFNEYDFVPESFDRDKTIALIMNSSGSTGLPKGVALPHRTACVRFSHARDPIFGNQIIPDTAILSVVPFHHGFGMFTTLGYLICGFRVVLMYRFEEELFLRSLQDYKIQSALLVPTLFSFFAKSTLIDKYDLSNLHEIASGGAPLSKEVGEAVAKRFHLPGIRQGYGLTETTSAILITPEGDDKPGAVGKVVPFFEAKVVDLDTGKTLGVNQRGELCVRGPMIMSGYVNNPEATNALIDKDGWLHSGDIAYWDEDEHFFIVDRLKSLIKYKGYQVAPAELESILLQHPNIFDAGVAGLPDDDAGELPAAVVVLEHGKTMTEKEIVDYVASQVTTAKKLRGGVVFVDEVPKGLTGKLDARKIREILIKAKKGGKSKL
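Purified P. pyralis luciferase (10nM final) with 10uM D-luciferin and 10uM ATP (Km levels) in 50mM Tris acetate pH 7.5, 10mM Mg acetate, 0.01% Tween-20, 0.05% BSA; qHTS 6-point titration, ~60 µM downward; luminescence read.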
ELG1 genotox – inducers of genotoxicity in HEK293T ELG1-luciferase cells; AID 504466; actives 1.3% (n = 330,000); HEK293T ELG1-luciferase reporter, luminescence, 16 h; Potency, µM (doses to about 46 µM), usual class: activators; note: nearly all actives have a fitted effect of over 60% in size
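Reporter readout depends on ELG1 protein level, which increases with genetic stress. After 16 hr compound exposure at 37 °C, luciferase activity was quantified using ONE-Glo.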
NPC1 prom act – NPC1 promoter activation | Huh7 NPC1 promoter luciferase reporter, 24 h | Potency, µM (top dose mostly 9.22 µM), actives largely listed as activators | AID 485313 | actives 2.4% (n = 320,000); note: nearly all actives have a fitted effect of over 60% in size
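Stably transfected Huh7 (NPC1 promoter→luciferase), 1500 cells/well in Opti-MEM + 10% FBS, 2 h settle, then compound 24 h at 37 °C. Luminescence after 10 min with Amplite reagent.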
KinaseGlo FLuc – blocks Kinase-Glo luciferase, a counter-screen artifact; Kinase-Glo luciferase, ATP luminescence, 8 min; actives 0.28% (n = 200,000); AID 1379; Potency, µM (series often up to 38.3 µM), usual class: inhibitors; note: nearly all actives have a fitted effect of over 60% in size
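Substrate mix (final 50 mM imidazole pH 7.2, 50 mM KCl, 7 mM MgCl2, 10 uM ATP, 0.01% Tween 20, 0.05% BSA) plus pin-tool compound, then Kinase-Glo detection mix; 8 min ambient, luminescence read.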
Large screens that a line does not name were inactive. Most compounds without a hit are left out; they make up all but 7.4% or so of the library. Calls come from the whole dose curve; as a rule, active = well fitted curve in the direction sought with a large enough effect; inconclusive = small, poorly fitted or top-dose-only effect, or another doubt; inactive = no such curve, though single readings can be large; an effect the other way counts as inactive or inconclusive.

COc1ccc(F)cc1S(=O)(=O)N1CCCN(S(=O)(=O)c2cc(F)ccc2OC)CC1	none
CCc1ccc(OCC(=O)NNC(=S)NC(=O)C2CCCCC2)c(Br)c1	none (no result: SMN2 splice up, KinaseGlo FLuc)
COc1ccc(-c2nc3nc(C)cc(Nc4cccc(C(F)(F)F)c4)n3n2)cc1	none (no result: ELG1 genotox, KinaseGlo FLuc)
Cc1cc(-c2cc(-c3ccccc3)on2)nc(NC2CCCC2)n1	FLuc modulator inconclusive (no result: SMN2 splice up, KinaseGlo FLuc)
CC(C)/C=C1\CC/C(=C\c2cccnc2)C1=O	FLuc modulator 17µM
Cc1ccnc(NC(=O)c2cccc(NC(=O)COc3ccccc3)c2)c1	FLuc modulator 16.9µM
COCCCNC(=O)c1sc2nc3n(c(=O)c2c1C)CCC3	none (no result: SMN2 splice up, Rab9 prom act, ELG1 genotox, NPC1 prom act, KinaseGlo FLuc)
Cn1c(=NC(=O)c2ccccc2[N+](=O)[O-])sc2cccc(F)c21	Rab9 prom act 0.5µM, FLuc modulator 0.6µM, ELG1 genotox inconclusive, NPC1 prom act 0.56µM (no result: SMN2 splice up, KinaseGlo FLuc)
CCOc1ccc(S(=O)(=O)NCc2nc3cccnc3n2Cc2ccccc2OC)cc1	none (no result: SMN2 splice up, Rab9 prom act, ELG1 genotox, NPC1 prom act, KinaseGlo FLuc)
CN(C)c1ccc(/C=C2\SC(N3CCCCC3)=NC2=O)cc1	FLuc modulator 0.54µM, ELG1 genotox inconclusive, NPC1 prom act inconclusive (no result: SMN2 splice up, KinaseGlo FLuc)
S=C(NCCCN1CCOCC1)N1CCN(c2nc(-c3ccccc3)cs2)CC1	none (no result: SMN2 splice up)
O=c1c2ccccc2nc2n1CCC2	FLuc modulator inconclusive
Nc1ccc2nn(-c3cccc4ccccc34)nc2c1	FLuc modulator 19µM
Fc1ccc(-c2csc(NC3=NCCC3)n2)cc1	FLuc modulator inconclusive, ELG1 genotox inconclusive
O=C(O)CCSC1=NCCN1	none (no result: Rab9 prom act, FLuc modulator, ELG1 genotox, NPC1 prom act)
Cc1nc2ccccn2c1C(=O)/C=C/c1cccc([N+](=O)[O-])c1	none
COc1cccc(Cn2c(=O)c(-c3cccc(F)c3)nc3cncnc32)c1	none (no result: Rab9 prom act, FLuc modulator, ELG1 genotox, NPC1 prom act)
Cc1nn2c(C)c(C(=O)N3CCN(c4ccccc4)CC3)cnc2c1-c1ccccc1	none (no result: SMN2 splice up, Rab9 prom act, ELG1 genotox, NPC1 prom act, KinaseGlo FLuc)
Cc1cc(C)c(S(=O)(=O)NCC(c2cccs2)S(=O)(=O)c2ccccc2)c(C)c1 (stereo not given)	none (no result: SMN2 splice up, Rab9 prom act, ELG1 genotox, NPC1 prom act, KinaseGlo FLuc)
CCCCN(C)C(=O)c1cc2cc3ccc(OC)cc3nc2o1	Rab9 prom act 3.5µM, FLuc modulator 3.8µM, ELG1 genotox inconclusive, NPC1 prom act 4µM (no result: SMN2 splice up, KinaseGlo FLuc)
O=c1[nH]c(=O)n([C@H]2C[C@H](O)[C@@H](CO)O2)cc1Br	SMN2 splice up 10µM
Cc1csc(NC(=S)NC(=O)c2ccccc2)n1	Rab9 prom act inconclusive, FLuc modulator 13µM, ELG1 genotox 21µM, NPC1 prom act inconclusive (no result: SMN2 splice up, KinaseGlo FLuc)
c1ccc(-c2csc(-c3cccnc3)n2)cc1	Rab9 prom act inconclusive, FLuc modulator 19µM (no result: SMN2 splice up)
Cc1ccc(-c2cc(C(=O)O)c3ccccc3n2)c(C)c1	FLuc modulator 7.6µM (no result: SMN2 splice up, KinaseGlo FLuc)
O=C1/C(=C/c2ccc(C(=O)O)cc2)CCC/C1=C\c1ccc(C(=O)O)cc1	none
COc1ccc(-c2nnc(-c3ccc(F)cc3)o2)cc1	Rab9 prom act 1µM, FLuc modulator 2.13µM, ELG1 genotox 3.66µM, NPC1 prom act 1.26µM (no result: SMN2 splice up, KinaseGlo FLuc)
CCOc1ccc(-c2cc(C(=O)O)c3ccccc3n2)cc1	SMN2 splice up 11µM, Rab9 prom act 1.6µM, FLuc modulator 0.67µM, ELG1 genotox 3.3µM, NPC1 prom act inconclusive
[O-][N+]1(CC[N+]2([O-])CCCCC2)CCCCC1	none (no result: Rab9 prom act, FLuc modulator, ELG1 genotox, NPC1 prom act)
O=C(/C=C/NNC(=O)c1ccc(Cl)cc1)c1ccccc1	FLuc modulator inconclusive
COc1ccc(C(=O)/C=C/c2cc(C(=O)O)cc3c2OCOC3)c(O)c1	FLuc modulator 1.69µM (no result: SMN2 splice up, KinaseGlo FLuc)
O=C1N/C(=C\c2ccc(O)cc2)C(O)=C1C=NCc1ccccc1	FLuc modulator 12µM
S=C(N/N=C/c1cccs1)NC1CC2CCC1C2 (stereo not given)	Rab9 prom act inconclusive, FLuc modulator inconclusive (no result: SMN2 splice up, KinaseGlo FLuc)
CCOC(=O)N1CCC(=NNc2nc3ccccc3s2)CC1	Rab9 prom act 4µM, FLuc modulator 3.4µM, ELG1 genotox inconclusive, NPC1 prom act 2.5µM (no result: SMN2 splice up, KinaseGlo FLuc)
O=C(O)COc1ccccc1/C=N/NC(=O)c1ccc2c(c1)OCCO2	FLuc modulator 1.5µM (no result: SMN2 splice up, KinaseGlo FLuc)
